Consider 51 molecules from the antibiotic and cytotoxicity screens of Wong et al. (2023).

Hit rate of the full screen: of about 39,000 compounds, about 500 (1.3%) were called active. The sample holds actives, similar compounds and a random draw of the others, so the mix is not that of the screen.

In this experiment the test system is S. aureus RN4220. Nature of the experiment: growth inhibition call (relative growth <= 0.2). Conditions: 50 µM.
Consider `CC[C@@]1(O)C[C@H](O[C@H]2C[C@H](N(C)C)[C@H](O[C@H]3C[C@H](O)[C@H](O[C@H]4CCC(=O)[C@H](C)O4)[C@H](C)O3)[C@H](C)O2)c2c(cc3c(c2O)C(=O)c2c(O)cccc2C3=O)[C@H]1C(=O)OC`, for which the growth inhibition call was “inactive”.

`Cn1cnc(CCNC(=O)C[C@@H]2CC[C@H]3[C@@H](COC[C@@H](O)CN3C(=O)Nc3ccc(Cl)cc3)O2)c1`: the growth inhibition call is “inactive”.

With `COc1ccc(O)cc1`, the growth inhibition call is “inactive”.

For `COc1cc(Nc2nc3ccccc3nc2NS(=O)(=O)c2ccc(NC(=O)c3ccc(C)c(OC)c3)cc2)cc(OC)c1`, the growth inhibition call was “inactive”.

On to `C[C@H](CO)N1C[C@H](C)[C@H](CN(C)S(C)(=O)=O)Oc2ncc(C#CCN(C)C)cc2C1=O`, for which the growth inhibition call was “inactive”.

Take `CO[C@H](CN(C)S(=O)(=O)c1cn(C)cn1)[C@@H](C)CN(C(=O)Nc1ccc(C(F)(F)F)cc1)[C@@H](C)CO`: the growth inhibition call is “active”.

On to `O=C([O-])CCC(=O)OCC(NC(=O)C(Cl)Cl)C(O)c1ccc([N+](=O)[O-])cc1.[Na+]` (stereo unspecified), for which the growth inhibition call was “inactive”.

For the molecule `CCCCCCCCCCCCC[N+](C)(C)Cc1ccccc1`, the growth inhibition call was “active”.

As to `COc1cccc(S(=O)(=O)N2C[C@@H](O)COC[C@@H]3O[C@@H](CC(=O)N4CCN(c5ccccc5)CC4)CC[C@H]32)c1`, the growth inhibition call is “inactive”.

In the case of `C[C@H]1CN([C@@H](C)CO)C(=O)c2cc(NC(=O)CCN3CCOCC3)ccc2O[C@H]1CN(C)CC1CCCCC1`, the growth inhibition call is “inactive”.

As for `CC1(C)SC2C(N3C(=O)C(c4ccccc4)NC3(C)C)C(=O)N2C1C(=O)[O-].[K+]` (stereo unspecified), the growth inhibition call is “active”.

Turning to `C[C@H]1CN([C@@H](C)CO)C(=O)c2cc(NS(=O)(=O)c3cn(C)cn3)ccc2O[C@@H]1CN(C)S(=O)(=O)c1cn(C)cn1`, the growth inhibition call was “inactive”.

Consider `CC(C)c1onc(-c2c(Cl)cccc2Cl)c1COc1ccc(/C=C/c2cccc(C(=O)O)c2)c(Cl)c1`, for which the growth inhibition call was “active”.

Regarding `CCCCc1nn(-c2ccccc2C(F)(F)F)c(=O)n1Cc1ccc(-c2ccccc2S(=O)(=O)NC(=O)c2sccc2C)cc1`, the growth inhibition call is “active”.

`Cc1ccc(S(=O)(=O)N(C)C[C@H]2OCCCC[C@@H](C)Oc3ccc(NC(=O)CCCCCC(=O)Nc4ccccc4N)cc3C(=O)N([C@H](C)CO)C[C@@H]2C)cc1`: the growth inhibition call was “inactive”.

In the case of `COC(=O)CCCCCCC(=O)Nc1ccc(NC(=O)CCCC[P+](c2ccccc2)(c2ccccc2)c2ccccc2)cc1`, the growth inhibition call was “active”.

For the molecule `OC[C@H]1COc2ccccc2O1`, the growth inhibition call is “inactive”.

Regarding `CO/N=C(\C(=O)N[C@@H]1C(=O)N2C(C(=O)O)=C(C)CS[C@H]12)c1csc(N)n1`, the growth inhibition call was “active”.

Regarding `CO[C@@H]1CN(C)C(=O)c2cc(NC(=O)C3CC3)ccc2OC[C@H](C)N(C(=O)CN2CCOCC2)C[C@H]1C`, the growth inhibition call was “inactive”.

Consider `O=C(C[C@@H]1CC[C@@H]2[C@H](COC[C@H](O)CN2C(=O)Nc2ccc(Cl)cc2)O1)NCCc1ccncc1`, for which the growth inhibition call is “inactive”.

For the molecule `Nc1cc(=O)[nH]c(=O)n1Cc1ccccc1`, the growth inhibition call was “inactive”.

As to `O=C(O)c1ccc2ccccc2c1`, the growth inhibition call is “inactive”.

With `Cc1ccc(S(=O)(=O)N(C)C[C@H]2Oc3c(NC(=O)Nc4ccc(C(F)(F)F)cc4)cccc3C(=O)N([C@H](C)CO)C[C@H]2C)cc1`, the growth inhibition call was “inactive”.

Turning to `Nc1cc(=O)[nH]c(=O)n1-c1ccc(Cl)cc1`, the growth inhibition call is “inactive”.

Turning to `CC(C)NC(=O)N(C)C[C@@H]1Oc2c(NS(=O)(=O)c3ccccc3)cccc2C(=O)N([C@@H](C)CO)C[C@H]1C`, the growth inhibition call is “inactive”.

In the case of `Oc1ccc(C2(c3ccccc3F)CCC(F)(F)CC2)cc1`, the growth inhibition call is “active”.

As to `Cc1noc(C)c1S(=O)(=O)Nc1ccc2c(c1)C(=O)N([C@@H](C)CO)C[C@@H](C)[C@@H](CN(C)S(C)(=O)=O)OCCCC[C@@H](C)O2`, the growth inhibition call was “inactive”.

For `C[C@@H](O[C@H]1OCCN(Cc2n[nH]nc2CN(C)C)[C@H]1c1ccc(F)cc1)c1cc(C(F)(F)F)cc(C(F)(F)F)c1`, the growth inhibition call was “active”.

In the case of `C[C@H]1CN([C@@H](C)CO)C(=O)Cc2cc(NC(=O)CCN3CCOCC3)ccc2O[C@@H]1CN(C)C(=O)Nc1ccccc1`, the growth inhibition call was “inactive”.

As for `COc1ccc(NC(=O)Nc2ccc3c(c2)C(=O)N([C@H](C)CO)C[C@@H](C)[C@H](CN(C)CC2CC2)OCCCC[C@@H](C)O3)cc1`, the growth inhibition call was “inactive”.

Consider `O=C(C[C@@H]1CC[C@@H]2[C@H](COC[C@H](O)CN2C(=O)Nc2cc(Cl)cc(Cl)c2)O1)N1CCOCC1`, for which the growth inhibition call was “active”.

For the molecule `C[C@H]1CN([C@@H](C)CO)C(=O)c2cccc(NC(=O)Nc3ccc(C(F)(F)F)cc3)c2O[C@H]1CN(C)C(=O)NC1CCCCC1`, the growth inhibition call is “active”.

Consider `COC(=O)c1cccnc1`, for which the growth inhibition call was “inactive”.

Turning to `C[C@H]1CN([C@@H](C)CO)C(=O)c2cccc(NC(=O)C3CCCCC3)c2O[C@H]1CN(C)C(=O)Nc1ccc(C(F)(F)F)cc1`, the growth inhibition call is “inactive”.

As for `C[C@@H]1CCCCO[C@H](CN(C)S(=O)(=O)c2ccccc2)[C@@H](C)CN([C@H](C)CO)C(=O)c2cc(NC(=O)Nc3ccc(F)cc3)ccc2O1`, the growth inhibition call was “inactive”.

For the molecule `Clc1ccc(COC(Cn2ccnc2)c2ccc(Cl)cc2Cl)c(Cl)c1.O=[N+]([O-])O` (stereo unspecified), the growth inhibition call was “inactive”.

Take `COc1cc(OC)c(C(C)=O)c(O)c1C`: the growth inhibition call is “inactive”.

`COC1C=COC2(C)Oc3c(C)c(O)c4c(O)c(c5c(nc6cc(C)ccn65)c4c3C2=O)NC(=O)C(C)=CC=CC(C)C(O)C(C)C(O)C(C)C(OC(C)=O)C1C` (stereo unspecified): the growth inhibition call is “active”.

Turning to `Cc1nn(C)c2c1[C@@H](c1ccc(C(F)(F)F)cc1)C(C#N)C(=N)O2` (stereo partly specified), the growth inhibition call was “inactive”.

For the molecule `C[C@H]1CN([C@@H](C)CO)C(=O)c2cc(NC(=O)Nc3cccc4ccccc34)ccc2O[C@@H]1CN(C)Cc1ccc(-c2ccccc2)cc1`, the growth inhibition call is “inactive”.

Take `C[C@@H]1CN([C@H](C)CO)C(=O)c2cc(NC(=O)Nc3ccc4c(c3)OCO4)ccc2O[C@@H](C)CCCCO[C@H]1CN(C)Cc1ccc(C(=O)O)cc1`: the growth inhibition call is “inactive”.

On to `C[C@@H]1CCCCO[C@@H](CN(C)C(=O)CCC(F)(F)F)[C@@H](C)CN([C@H](C)CO)C(=O)c2cc(NC(=O)NC3CCCCC3)ccc2O1`, for which the growth inhibition call is “inactive”.

As to `C[C@H]1CN([C@@H](C)CO)C(=O)c2cccc(NS(=O)(=O)c3cn(C)cn3)c2O[C@H]1CN(C)S(=O)(=O)c1cn(C)cn1`, the growth inhibition call was “inactive”.

As for `CC(C)NC(=O)Nc1ccc2c(c1)CC(=O)N([C@@H](C)CO)C[C@@H](C)[C@@H](CN(C)S(=O)(=O)c1ccc(F)cc1)O2`, the growth inhibition call is “inactive”.

As for `C[C@H](CO)N1C[C@H](C)[C@H](CN(C)C(=O)Nc2ccc(C(F)(F)F)cc2)Oc2c(NC(=O)NC3CCCCC3)cccc2C1=O`, the growth inhibition call was “active”.

On to `C[C@@H]1CN([C@@H](C)CO)C(=O)c2cc(NC(=O)Cc3ccccc3)ccc2O[C@@H](C)CCCCO[C@H]1CN(C)C(=O)Nc1cccc2ccccc12`, for which the growth inhibition call is “inactive”.

For the molecule `O=C1O[C@@H](c2ccccc2)[C@@H](c2ccccc2)N2[C@@H](c3ccccc3OCCO)[C@]3(C(=O)Nc4ccc(C#CC5=CCCCC5)cc43)[C@@H](C(=O)O)[C@H]12`, the growth inhibition call was “inactive”.

On to `CCn1cnc2c(=O)[nH][nH]c(=O)c21`, for which the growth inhibition call was “inactive”.

Turning to `C[C@@H]1CN([C@@H](C)CO)S(=O)(=O)c2ccc(C#Cc3ccc(F)cc3)cc2O[C@@H]1CN(C)C(=O)CN(C)C`, the growth inhibition call is “inactive”.

As for `C[C@H]1CCCCO[C@H](CN(C)CC2CC2)[C@@H](C)CN([C@@H](C)CO)C(=O)c2cc(NC(=O)Nc3ccc(C(F)(F)F)cc3)ccc2O1`, the growth inhibition call is “inactive”.

With `C[C@H](CO)N1C[C@H](C)[C@@H](CN(C)CC2CCCCC2)Oc2ccc(NC(=O)Cn3cnnn3)cc2C1=O`, the growth inhibition call was “inactive”.
